A selection: hits, their analogues and other compounds. The true share with any hit is near 1.8%.
NPR1 activator = GC-A (human) enzyme activation; P16066; HEK293 GC-A cells, cGMP TR-FRET, EC30 ANP; 0% at EC30 ANP, 100% saturating ANP; activation, % at 10 µM; actives 0.14% (n = 370,000); AID 1671463; in the data active = activation above about 40%
Exocytosis inh = blocks lytic granule exocytosis | AID 651702 | actives 0.66% (n = 360,000) | inhibition, % at 10 µM | TALL-104 LAMP-1 surface exposure, flow cytometry; cells stimulated with thapsigargin and PMA;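 active = inhibition above about 55%, limit read from the data; inconclusive = no clear call, values can overlap the other calls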
Myeloid diff 2 = compounds promoting myeloid differentiation | ER-HoxA9 myeloid progenitors, lysozyme-GFP differentiation, flow cytometry | calls only at 10 µM | actives 1% (n = 360,000);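 active = normalized GFP-positive differentiation at or above the plate's own cutoff, the solvent-only control mean plus 3 SD; inconclusive = no clear call, values can overlap the other calls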;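 also: cells exposed to compound for four days before flow analysis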
NPR2 activator = GC-B (human) receptor activation | AID 1920062 | HEK293-GC-B cells, CNP EC30, cGMP TR-FRET; 0% at EC30 CNP, 100% saturating CNP | P20594 | activation, % at 10 µM | actives 0.11% (n = 370,000);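 active = activation at 10 µM reaching about 35% in either raw or pattern-adjusted values, limit read from the data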
Starred values were filed as active, the others as inactive; i = inactive; ? = inconclusive; · = not tested or not shown; + = active, no number.

SMILES	NPR1 activator	Exocytosis inh	Myeloid diff 2	NPR2 activator
Nc1ccc2nc(-c3ccc(-c4nc5ccc(N)cc5[nH]4)cc3)[nH]c2c1	29.2	·	·	-8.1
CC(C)Oc1ccc(Br)cc1/C=N\NC(N)=S	-37.6	-5.4	+	-15.1
O=C(CCN1CCCC1Cc1ccccc1)c1ccc2c(c1)OCCO2 (centres undefined)	1.3	100.2*	i	-4.9
O=c1c2c(n3nnnc3n1Cc1ccc(Cl)cc1)-c1ccccc1CC21CCCC1	5.1	·	·	14.4
CN1/C(=C\C=C2/SC(=S)NC2=O)C(C)(C)c2ccccc21	-4.8	4.5	+	-5.0
N#CC1=C(S)N=C(N)C(c2nc(-c3ccccc3)cs2)C12CCCC2 (centres undefined)	15.1	70.5*	i	19.6
CC(C)C[C@@H]1COc2cccc(F)c2S(=O)(=O)N1C	2.7	·	·	3.7
CCOC(=O)C1=C(C)NC(=O)NC1c1ccc(NC(C)=O)cc1 (centres undefined)	-0.7	-3.4	i	3.5
CCCCCCCCN1C(=O)[C@H](CC(=O)NCCCOC)C[C@@]2(C(=O)OC)CCCCC=C12	-5.5	0.3	i	1.1
CN(c1ccc(F)cc1)S(=O)(=O)c1ccc(Cl)c(C(=O)NCc2ccco2)c1	0.3	4.2	+	-5.0
CCCn1cnc2c(N)c(C)c(C)cc21	-0.4	-1.7	i	-2.9
COc1ccccc1N=C1NC(=O)/C(=C/c2ccc(N(C)C)cc2)S1	-8.2	67.4*	?	-2.2
CN1/C(=C/C(=O)COC(=O)CN2C(=O)C3CC=CCC3C2=O)C(C)(C)c2ccccc21 (centres undefined)	-4.3	-0.6	i	-4.3
O=C(NCc1ccc(OC(F)(F)F)cc1)c1cccc2c1C(=O)c1ccc(N3CCCC3)cc1S2(=O)=O	2.3	-1.3	+	0.1
S=c1[nH]nc(-c2cc(-c3ccccc3)n[nH]2)n1/N=C/c1c(Cl)cccc1Cl	2.8	13.0	+	-2.5
O=C1C=CC2(C=C1)O[C@H](Cc1ccccc1)[C@@H](Cc1ccccc1)O2	-28.7	98.5*	+	-16.7
COc1ccc(OC)c(S(=O)(=O)N2CCC(C(=O)NCC3COCCO3)CC2)c1 (centres undefined)	1.0	·	·	-2.7
CCOC(=O)[C@]12CCCC=C1N(Cc1ccc3c(c1)OCO3)C(=O)[C@H](CC(=O)NCc1cccc(C(F)(F)F)c1)C2	-5.8	9.3	i	0.2
O=S(=O)(c1ccc(NC(=S)Nc2ccc(OC(F)F)cc2)cc1)N1CCOCC1	4.8	5.6	+	3.1
COc1cccc2sc3ccc(NCc4ccc5c(c4)OCO5)cc3c(=O)c12	-3.8	-7.6	i	-4.4
CC(=O)c1cccc(NC(=S)N2c3ccccc3CC2C)c1 (centres undefined)	2.2	-3.8	i	1.6
O=C(NCc1cccc(F)c1)c1cccc2c1C(=O)c1ccc(N3CCCC3)cc1S2(=O)=O	·	7.4	i	·
CC[n+]1ccc(/C=C/c2ccc(N(C)C)cc2)c2ccccc21	-90.4	-5.6	+	-84.4
CC1CCN(CC(=O)N(C)c2c(N)n(Cc3ccccc3)c(=O)[nH]c2=O)CC1	2.6	2.5	+	3.9
COc1ccc2c(C(c3ccccc3O)C3CCCN3S(=O)(=O)c3ccc(C)cc3)cn(C)c2c1 (centres undefined)	-14.8	·	·	-9.1
SMILES	NPR1 activator	Exocytosis inh	Myeloid diff 2	NPR2 activator
CCCCN1CCN(C(=O)Cn2c(=O)c3ccccc3n(CC)c2=O)CC1	3.6	·	·	8.1
COc1ccc(CC(N)c2csc(Nc3cc(NCCCO)ncn3)n2)cc1 (centres undefined)	-7.8	7.2	+	-8.2
CC(=O)N1CCc2c(sc(NC(=O)C3CC3)c2-c2nc3ccccc3s2)C1	-5.8	47.0	+	-27.8
CCOC(=O)C1CCN(c2nc3c(C)cccn3c(=O)c2/C=C(\C#N)S(=O)(=O)c2ccccc2)CC1	3.5	84.0*	i	14.7
CC(C)CN1C(=O)N2Cc3ccccc3C2CS1(=O)=O (centres undefined)	1.1	·	·	2.8
Cc1[nH]c2ccccc2c1CCNC(=O)c1ccc2c(c1[N+](=O)[O-])C(=O)c1ccccc1C2=O	4.8	-0.2	+	17.3
Cc1ccc(/C=N/NC(=O)c2cccc(NC(=O)c3ccccc3Cl)c2)o1	1.3	12.5	+	4.1
Cc1cccc(C(=O)Nc2c(-c3ccc(C(F)(F)F)cc3)nc3ncccn23)c1	2.2	·	·	3.5
Cc1ccccc1C(=O)NC1CCCCN(Cc2cccc(Cl)c2)C1=O (centres undefined)	1.8	·	·	-0.2
CC(=O)Nc1cccc(Oc2ncnc3scc(-c4ccc(C)cc4)c23)c1	55.4*	5.6	i	58.5*
COc1ccc(NC(=O)C2(C)Cc3c(-c4cccc(C(F)(F)F)c4)ccnc3O2)cn1 (centres undefined)	-0.4	4.9	i	-0.7
COc1ccc(CC(=O)NC(C)c2nnc(SCC(=O)c3ccc(OC)cc3)n2C)cc1 (centres undefined)	0.3	1.4	i	-5.5
CN1CCN(CCCNC(=O)c2ccc(/C=C3/Sc4ccccc4N(Cc4cccc(Cl)c4)C3=O)cc2)CC1	-4.0	75.4*	+	-0.1
CC(=O)c1ccc(OCC(=O)NC2CCCN(Cc3ccccc3F)C2)cc1 (centres undefined)	2.2	0.5	+	-0.5
CCOC(=O)C(=N/O)/C(C)=N/NC(=O)C(=O)Nc1cc(Cl)ccc1Cl	-5.0	77.9*	i	-1.3
CCC(=O)OCc1c(C(F)(F)F)nn(C)c1Sc1ccc(F)cc1	-4.0	-0.4	+	-3.6
Cc1ccc(N/C(=N/S(=O)(=O)c2cccs2)c2ccccc2)c(C)c1	-5.6	-1.1	+	-5.8
O=C(CSc1nnc(-c2cccnc2)n1C1CCCCC1)N1CCCC1	3.5	·	·	-4.3
COC(=O)C1=C(C)N(Cc2cccc(C(F)(F)F)c2)C(=NCC2CC2)NC1c1cccc(F)c1 (centres undefined)	-22.2	·	·	-17.4
CC(=O)c1c(N2CCN(C)CC2)[nH]c(-c2ccccc2)nc1=S	-3.9	-3.9	+	-4.5
CCC(C)[C@H](NC(=O)NC1CCCc2ccccc21)C(=O)O (some centres undefined)	-0.4	0.1	+	1.2
COc1ccc(C(=O)Nc2cccc(/C(C)=N/NC(=O)c3ccc([N+](=O)[O-])cc3)c2)cc1OC	-1.2	-3.0	+	3.2
c1ccc(-c2cc3c(N4CCN(c5ncccn5)CC4)ncnc3s2)cc1	51.7*	-4.3	i	5.4
Clc1ccc(-n2nnc(-c3cccnc3)n2)cc1Cl	-4.4	10.3	+	-8.8
CCCN1C(=O)/C(=C\C=C2\N(CC)c3ccccc3C2(C)C)SC1=S	5.2	0.0	+	4.3
SMILES	NPR1 activator	Exocytosis inh	Myeloid diff 2	NPR2 activator
COc1ccc(N2C(=O)C(=O)/C(=C(/O)c3ccc(C)cc3)C2c2cccnc2)cc1 (centres undefined)	2.0	-2.7	+	3.7
CCCCCCCCCC[n+]1cccc2c3ccccc3ccc21	-2.5	70.3*	·	-5.1
O=C(CSc1nnc(COc2ccc(Cl)cc2)o1)OC1CCCCC1	76.1*	3.0	i	17.1
CCCCCCCCCCC(C(=O)O)C1(C(=O)O)CCC(=O)O1 (centres undefined)	1.1	-5.6	i	-3.5
CCOc1ccc(N2C(=O)/C(=C/c3ccco3)N(C)C2=S)cc1	-0.8	1.0	i	1.7
COc1cc(/C=C2/SC(=Nc3ccc(O)cc3)NC2=O)cc(OC)c1O	-1.8	-2.9	+	3.6
